Compound activity as filed in PubChem.
Sampled rows, rich in hits. Any-hit rate of the full collection: about 18%.
TDP1 inh = blocks human tyrosyl-DNA phosphodiesterase 1. Q9NUW8. recombinant TDP1, AlphaScreen DNA substrate cleavage. Potency, µM (highest dose often 130 µM), for inactives: at the highest dose activity change, negative = inhibition, hits mostly inhibitors. 0.28% of 350,000 active. AID 485290; further: potency means the concentration at half of the fitted maximal effect; on the % scale 0 is the no-effect control and ±100 the full control effect; nearly all actives have a fitted effect of over 40% in size
Target sequence (Q9NUW8 whole entry, looked up): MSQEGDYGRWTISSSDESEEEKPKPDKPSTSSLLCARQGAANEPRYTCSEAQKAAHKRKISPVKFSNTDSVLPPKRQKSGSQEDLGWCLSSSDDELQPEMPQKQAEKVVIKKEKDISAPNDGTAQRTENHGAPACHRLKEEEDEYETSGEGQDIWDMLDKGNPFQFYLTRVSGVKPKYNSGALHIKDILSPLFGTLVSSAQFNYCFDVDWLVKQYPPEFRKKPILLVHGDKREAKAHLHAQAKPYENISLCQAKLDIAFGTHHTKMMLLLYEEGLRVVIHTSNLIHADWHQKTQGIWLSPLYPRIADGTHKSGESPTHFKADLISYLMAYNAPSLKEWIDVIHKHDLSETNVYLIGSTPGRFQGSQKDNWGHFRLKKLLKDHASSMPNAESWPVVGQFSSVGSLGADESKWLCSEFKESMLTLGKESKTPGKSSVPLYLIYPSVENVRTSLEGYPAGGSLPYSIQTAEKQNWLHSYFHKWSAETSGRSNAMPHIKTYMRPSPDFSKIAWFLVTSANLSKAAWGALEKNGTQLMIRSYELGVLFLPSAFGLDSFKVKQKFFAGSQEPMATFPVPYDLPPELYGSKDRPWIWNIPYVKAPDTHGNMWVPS
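Here, a 5' biotin and 3' phosphotyrosine-FITC DNA oligonucleotide reports Tdp1 activity: intact substrate bridges AlphaScreen beads, while cleavage leaves a 3' phosphate and drops signal. All incubations at room temperature.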
TGFb SMAD3 inh = TGF-b pathway inhibition. AID 588855. HepG2 CAGA-GFP TGF-b/SMAD3 reporter, GFP fluorescence, 18 h; TGF-beta stimulated, 500 pg/mL final. Potency, µM (highest dose often 46.1 µM), for the others: at the highest dose activity, negative = inhibition, usual class: inhibitors. 1.2% of 410,000 active; further: potency means the concentration at half of the fitted maximal effect; on the % scale 0 is the no-effect control and ±100 the full control effect; nearly all actives have a fitted effect of over 65% in size
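HEPG2 CAGA-GFP reporter cells (1000/well, DMEM with 1% FBS) received compounds, then recombinant TGF-beta at 500 pg/mL final for 18 hours at 37 degrees C. Per-cell GFP summed per well was normalised to unstimulated and stimulated DMSO controls before curve fitting.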
IL1B secr inh = inhibitors of inflammasome signaling (IL-1 beta secretion); 4.7% of 360,000 active; AID 743279; activity change, % at 57.5 µM; THP-1 LPS/ATP IL-1B secretion, AlphaLISA, 16 h; active compounds read low; in the data active means activity change below about -50%; inconclusive means mostly about -30% to -49%; further: on the % scale 0 is the no-effect control and ±100 the full control effect
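Secreted IL-1B measured by AlphaLISA bead assay after 16 h compound exposure of THP-1 cells; compounds (final up to 57.5 uM) added 1 h before LPS (250 ng/mL) and ATP (1.25 mM) stimulation; lower signal means less secretion.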
TDP1 cell CPT = DT40-hTDP1 cell growth loss with CPT | chicken DT40 Tdp1-/-;hTDP1 cells + 20 nM CPT, ATP luminescence, 48 h | Potency, µM (series often up to 46.2 µM), without a hit: at the highest dose activity change, negative = growth inhibition, usual class: inhibitors | 12% of 420,000 active | AID 686979; further: potency means the concentration at half of the fitted maximal effect; on the % scale 0 is the no-effect control and ±100 the full control effect; nearly all actives have a fitted effect of over 55% in size
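Chicken DT40 Tdp1-/- cells complemented with human TDP1, 400 cells/well, exposed to compounds plus 20 nM camptothecin for at least 48 h at 37 C; viability read as ATP content by CellTiter-Glo luminescence.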
HepG2 viability = kills HepG2 cells in TGF-b inhibitor counter-screen; HepG2 CAGA-GFP viability, ATP luminescence, 18 h; Potency, µM (series often up to 46.1 µM), for the others: at the top dose activity change, negative = cytotoxicity, hits mostly cytotoxic; 0.76% of 410,000 active; AID 588856; further: potency means the concentration at half of the fitted maximal effect
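HepG2 CAGA-GFP cells (1000/well, DMEM with 1% FBS) received compound, then TGF-beta at 500 pg/mL final, and were incubated 18 hours at 37 degrees C. Viability was read by CellTiter-Glo luminescence. Media-only wells were set as complete cell-killing and DMSO as no toxicity.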
TDP1 cell noCPT = qHTS for Inhibitors of human tyrosyl-DNA phosphodiesterase 1 (TDP1): qHTS in cells in absence of CPT. DT40 Tdp1-/- hTDP1 cells, no CPT, ATP luminescence, 48 h. Potency, µM (titrated, usually from 46.2 µM), inactives show at the top dose activity change, negative = growth inhibition, most hits filed as inhibitors. 15% of 420,000 active. AID 686978, 2013; further: potency means the concentration at half of the fitted maximal effect; on the % scale 0 is the no-effect control and ±100 the full control effect; nearly all actives have a fitted effect of over 55% in size
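Compound effects on proliferation are scored in DT40 Tdp1-/-;hTDP1 cells in the absence of CPT. ATP levels (CellTiter-Glo luminescence) are recorded after a ≥48 hr, 37 °C incubation.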
* = called active by the depositor; i = inactive; u = inconclusive; x = no result given; [ ] = dose if it differs, or a comment. Unless noted, the call rests on the fitted dose curve; in most records, active means well fitted curve in the direction sought with a large enough effect; inconclusive means small, poorly fitted or top-dose-only effect, or another doubt; inactive means no such curve, though single readings can be large; an effect the other way counts as inactive or inconclusive.

SMILES	TDP1 inh	TGFb SMAD3 inh	IL1B secr inh	TDP1 cell CPT	HepG2 viability	TDP1 cell noCPT
CCOc1ccccc1CNC(=O)Cn1cc2c(n1)-c1c(oc(C(=O)N3CCCC3)c1C)CC2	7.7%	u	x	13µM*	-29.9%	13µM*
CCOc1ccc(N2C(=O)CC(Sc3ncccn3)C2=O)cc1 (configuration not stated)	3.3%	-6.3%	8.1	18.4µM*	-5.8%	u
CC(C)(C)NC(=O)CN(C(=O)c1snc(C(=O)NC2CCCCC2)c1N)c1ccc(F)cc1	4.1%[0.0935 µM]	-5.7%	-10.1	u	-38.3%	u
Cc1c(C(=O)N(C)C2CCOC2)sc2ncnc(NCC3(c4ccccc4)CCOCC3)c12 (configuration not stated)	x	x	x	-20.5%	x	-23.3%
COc1ccccc1CNC(=O)c1ccc2c(c1)N(Cc1ccc(C)cc1)CCS2	6.4%	-12.9%	x	16.4µM*	-11.7%	u
CC1=NN(C(=O)c2ccccc2Br)C(O)(c2ccc(Cl)cc2)C1 (configuration not stated)	1.7%	u	6.8	2.4%	-52.7%	-23.6%
COc1ccccc1CN1CCN(Cc2nc(-c3ccccc3)no2)CC1	-3.0%	-17.3%	33.7	-10.5%	-13.3%	-0.1%
C=CC[C@@H](CC(=O)N[C@H](CO)Cc1ccccc1)C(=O)N[C@@H](C)COC(=O)[C@@H](CC=C)Cc1ccc(F)cc1	0.5%	u	19.9	u	-28.1%	18.4µM*
COc1ccccc1NC(=O)CSc1nnc(-c2ccoc2C)n1C	x	4.8%	-5.8	6.9%	-13.2%	7.7%
CCOc1cc(CNCc2cc(OC)cc(OC)c2)ccc1OC	x	u	-58.2*	13µM*	4.9%	8.2µM*
CCNC(=O)/C(C#N)=C/c1c(N2CCN(c3cccc(Cl)c3)CC2)nc2c(C)cccn2c1=O	x	-14.6%	47.4	u	-3.0%	u
c1ccc2nc(-c3ccc(N4CCOCC4)cc3)ccc2c1	1.1%	u	36.6	-21.4%	-19.6%	-23.1%
CCC(C)S(=O)(=O)c1oc(-c2ccc(F)cc2)nc1S(=O)(=O)c1ccc(F)cc1 (configuration not stated)	4.9%	u	x	0.581µM*	3.55µM*	1.03µM*
COc1ccc2oc(C(=O)OCC(=O)N3CCN(S(=O)(=O)c4ccc(C)cc4)CC3)c(C)c2c1	-0.3%	-8.4%	2.9	u	2.8%	u
COc1ccc(NC(=O)Nc2ccc(F)c(Cl)c2)cc1	-2.6%	-5.6%	-0.5	u	0.8%	16.4µM*
CCc1cc(C(=O)N2CCCC(N3CCN(c4cccc(C(F)(F)F)c4)CC3)C2)n(C)n1 (configuration not stated)	4.9%	u	-13.4	11.6µM*	-33.9%	11.6µM*
CSc1nc(N)c2cn[nH]c2n1	x	0.6%	14.5	2.2%	5.1%	-3.6%
O=C1NC(=O)c2cc(Nc3ccc(F)cc3)c(Nc3ccc(F)cc3)cc21	15.4%	x	x	x	x	x
COc1cccc(CNCCSc2nnnn2C)c1OCc1ccc(Cl)cc1Cl	12.3%	u	x	16.4µM*	-49.9%	23.1µM*
C=CC[C@@H](CC(=O)N(CCO)Cc1ccccc1)C(=O)N[C@H](COC(=O)[C@@H](CC=C)Cc1ccc(F)cc1)Cc1c[nH]c2ccccc12	4.5%	u	0.0	u	-12.9%	u
Cn1c(=O)c2c(nc(CN3CCN(c4ccccc4)CC3)n2Cc2ccccc2F)n(C)c1=O	4.2%	x	x	x	x	x
CC(=O)c1ccc(N2CCN(c3ccc(C(F)(F)F)cn3)CC2)cc1	2.8%	-13.6%	-3.8	-19.2%	1.1%	u
CC(Oc1ccc(F)cc1)C(=O)NN (configuration not stated)	2.7%	0.8%	6.0	-27.2%	11.3%	-14.4%
O=C(COC(=O)c1cc(S(=O)(=O)N2CCCCC2)ccc1N1CCOCC1)NCCc1ccc(F)cc1	-2.5%	-10.3%	-3.9	-22.3%	-0.4%	10.3µM*
O=C(N/N=C/c1c[nH]c2ccccc12)c1ccccc1	2.0%	-0.2%	-2.4	3.2%	-16.6%	-1.0%
SMILES	TDP1 inh	TGFb SMAD3 inh	IL1B secr inh	TDP1 cell CPT	HepG2 viability	TDP1 cell noCPT
COc1cccc(-c2c(-c3ccccc3OC)ncn2Cc2cccc(-c3ccccc3)c2)c1	x	x	u	8.2µM*	x	11.6µM*
COc1ccc(Cc2nc3ccc(C(=O)N(C)C(C)c4nccs4)cc3o2)cc1 (configuration not stated)	5.5%	13.4%	37.3	-18.0%	1.1%	-4.2%
CC1CCN(S(=O)(=O)c2ccc3c(c2)N(CC(=O)NCCc2ccc(Cl)cc2)C(=O)CO3)CC1	1.3%	12.6µM*	x	x	-23.9%	x
Cc1ccc2c(CC(=O)Nc3ccc(F)c(S(=O)(=O)N4CCOCC4)c3)coc2c1	0.0%	u	-1.7	u	-7.5%	u
O=C(O)c1ccccc1C(=O)OCc1c(-c2ccccc2)ncc2ccccc12	-0.3%	2.6%	39.1	u	2.6%	-12.7%
CN1C(=O)C2(c3ccccc31)N(C)CC(c1ccccc1)C21SC(=S)N(Cc2ccco2)C1=O (configuration not stated)	8.6%	-11.9%	-0.1	u	-10.5%	9.2µM*
CCC1([N+](=O)[O-])COC(c2ccc(OC)cc2)OC1 (configuration not stated)	x	3.4%	-11.0	16.3%	6.3%	0.8%
O=C(NCCCCO)c1c(-c2ccccc2)oc2c1C(OCCCCCO)CCC2 (configuration not stated)	x	x	-1.1	-16.1%	x	u
C[C@H](CO)N1C[C@H](C)[C@@H](CN(C)S(=O)(=O)c2ccccc2)Oc2ccc(NC(=O)Nc3ccc(C(F)(F)F)cc3)cc2C1=O	0.4%	u	0.0	20.6µM*	-4.9%	u
O=C(CSC(=S)N1CCCCC1)Nc1ncc2c(n1)CCCC2=O	2.7%	-11.9%	10.5	-9.1%	-38.3%	-18.5%
C=CCC[C@@H](Cc1ccc(F)cc1)C(=O)OC[C@@H](Cc1c[nH]c2ccccc12)NC(=O)[C@@H](CC=C)CC(=O)N(CCO)Cc1ccccc1	5.9%	12.6µM*	-19.1	u	-69.4%	23.1µM*
O=C1CC(Sc2ncccn2)C(=O)N1c1ccccc1 (configuration not stated)	-1.8%	-8.9%	-2.6	14.1µM*	-2.7%	u
COc1cc2c(cc1OC)C(C)N(C(=O)C1COc3ccccc3O1)CC2 (configuration not stated)	3.1%	-28.1%	-51.1*	16.4µM*	7.3%	25.9µM*
Oc1ccc(/C=N/Nc2cc(N3CCCC3)nc(N3CCCC3)n2)cc1O	5.7%	-13.5%	37.2	18.4µM*	-18.9%	20.6µM*
O=C1C2C3C=CC(CO)(O3)C2C(=O)N1c1ccccc1-c1ccccc1 (configuration not stated)	10.1%	12.6µM*	-82.5*	2.59µM*	12.6µM*	4.11µM*
